In PubChem BioAssay (NCI):
This is part of a sample that, as a whole, favours compounds with a hit. Of some 79,000 tested, about 15% had one in any assay. Values without a mark were called inactive. Activity calls are given as the source filed them. Rule as the data show it: active = growth inhibition above about 70%; inactive = the rest.

Test: NCI Yeast Anticancer Drug Screen. Data for the rad18 strain (AID 177)
Conditions: S. cerevisiae rad18 mutant growth inhibition, hits give high values
Protocol: Growth inhibition of yeast strains with defined genetic alterations is measured as a screen for potential anti-cancer activity. Selected strains with alterations in DNA damage repair or cell cycle control were exposed to compounds and growth inhibition was measured relative to vehicle treated controls. The strain used in this assay is rad18

| SMILES | growth inhibition (at 1.2 µM) | growth inhibition (at 3.7 µM) | growth inhibition (at 11.0 µM) | growth inhibition (at 33.0 µM) | growth inhibition (at 100.0 µM) |
| --- | --- | --- | --- | --- | --- |
| S=c1[nH]nc(-c2ccc(Cl)cc2)s1 | -15% | -6% | 21% | 92% (active) | 96% (active) |
| Cc1ccc(N=Nc2ccc(O)c(C)c2)cc1 | 27% | 27% | 89% (active) | 98% (active) | 91% (active) |
| Clc1c(Cl)c(Cl)c2n[nH]nc2c1Cl | -29% | -38% | -25% | 4% | 57% |
| O=S(=O)(c1cc(Cl)ccc1O)c1cc(Cl)ccc1O | 26% | 84% (active) | 98% (active) | 99% (active) | 99% (active) |
| O=C(O)c1cccc2cccc(-c3c4ccc(=O)cc-4oc4cc(O)ccc34)c12 | 18% | 23% | 71% (active) | 79% (active) | 94% (active) |
| O=C1c2c(O)cccc2-c2nn(CCNCCO)c3ccc(NCCNCCO)c1c23 | 13% | 15% | -2% | 9% | 0% |
| Cc1cccc2c1N=C(C(F)(F)F)CC2=O | 0% | 1% | 3% | 9% | 43% |
| CCCCC(=O)c1c(O)nc2sccn2c1=O | 17% | 20% | 72% (active) | 95% (active) | 97% (active) |
